Screens (PubChem)
MCF10A rerep: A quantitative high throughput screen for small molecules that induce DNA re-replication in MCF 10a normal breast cells; MCF 10A DNA re-replication, Hoechst nuclear intensity, 48 h; Potency, µM (doses to about 46.1 µM), for the others: at the top dose activity, positive = re-replication, actives largely listed as activators; 350,000 tested, 2.9% active; AID 624296, 2012; note: potency is the fitted concentration of half-maximal effect; % of control where 0% means no effect; nearly all actives have a fitted effect of over 50% in size
SW480 rereplic: A quantitative high throughput screen for small molecules that induce DNA re-replication in SW480 colon adenocarcinoma cells; Potency, µM (series often up to 46.1 µM), for inactives: top-dose re-replication activation, hits mostly activators; SW480 DNA re-replication, Hoechst DNA content imaging, 48 h; AID 624297, 2012; 340,000 tested, 1.8% active; note: potency is the fitted concentration of half-maximal effect; % of control where 0% means no effect; nearly all actives have a fitted effect of over 55% in size
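Cells (250 per well) received 23 nL compound or DMSO by pin tool and were kept 48 hr at 37 C, 5% CO2. Nuclei were then stained with Hoechst for 40 min and scanned for DNA content.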
D3 antag: qHTS of D3 Dopamine Receptor Antagonist: qHTS; 360,000 tested, 2.5% active; AID 652054, 2013; max response, negative = inhibition, %; D3R cells, DiscoveRx beta-arrestin luminescence, antagonist mode; stronger effect = lower value; D(3) dopamine receptor (Homo sapiens), P35462; in the data active = max response below about -50%; inconclusive = no clear call, values can overlap the other calls; note: % is set by controls: 0 for no effect and ±100 for the full control effect
Target sequence (P35462 whole entry, looked up): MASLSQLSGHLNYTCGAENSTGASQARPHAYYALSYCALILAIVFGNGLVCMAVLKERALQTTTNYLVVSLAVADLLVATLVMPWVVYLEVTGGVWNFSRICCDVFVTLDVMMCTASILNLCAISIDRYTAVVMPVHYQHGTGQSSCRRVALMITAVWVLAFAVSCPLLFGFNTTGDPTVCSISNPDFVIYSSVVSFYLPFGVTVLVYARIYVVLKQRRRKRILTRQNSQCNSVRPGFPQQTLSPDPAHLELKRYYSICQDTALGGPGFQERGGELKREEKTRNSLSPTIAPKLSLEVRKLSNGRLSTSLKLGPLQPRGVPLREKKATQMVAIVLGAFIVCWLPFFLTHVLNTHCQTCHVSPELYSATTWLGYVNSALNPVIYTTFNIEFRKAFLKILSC
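Cells expressing the human receptor were seeded at 1500 cells/well, incubated overnight at 37 degrees C in 5% CO2, then exposed to library compounds with dopamine controls for 90 minutes at 37 degrees C before luminescent detection.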
KB-3-1 cytotox: qHTS assay for MDR1-selective chemotherapeutics: Primary screen using the parental adenocarcinoma cell KB-3-1; AID 1347075, 2019; 400,000 tested, 1.4% active; KB-3-1 viability, CellTiter-Glo ATP luminescence, 72 h; Potency, µM (top dose mostly 46.1 µM), actives largely listed as cytotoxic; note: potency is the fitted concentration of half-maximal effect; % is set by controls: 0 for no effect and ±100 for the full control effect; nearly all actives have a fitted effect of over 60% in size
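Cytotoxicity in the drug-sensitive parental line KB-3-1 was scored as loss of CellTiter-Glo luminescence following 72 h incubation with compound. Values come from curve fitting of normalized concentration-response data.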
KB-V1 MDR tox: qHTS assay for MDR1-selective chemotherapeutics: Primary screen using the drug-selected MDR subline cells KB-V1 | 400,000 tested, 3.4% active | KB-V1 MDR cells viability, CellTiter-Glo, 72 h | Potency, µM (doses to about 46.1 µM), actives largely listed as cytotoxic | AID 1347076, 2019; note: potency is the fitted concentration of half-maximal effect; % is set by controls: 0 for no effect and ±100 for the full control effect; nearly all actives have a fitted effect of over 60% in size
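Luminescent ATP read-out (CellTiter-Glo, 10 min) measures survival of drug-selected KB-V1 MDR cells after 72 h, 37 degrees C compound exposure. Medium: phenol-red-free DMEM, 10% FBS. Values from fitted concentration-response curves.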
D3 ag: qHTS of D3 Dopamine Receptor Agonist: qHTS | max activation, % | D3R DiscoveRx beta-arrestin cells, luminescence, 90 min | AID 652048, 2013 | 410,000 tested, 0.58% active | D(3) dopamine receptor (Homo sapiens), P35462; in the data active = max activation above about 30%; note: 0% is about no effect
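Agonist-mode cell screen: cells plated at 1500/well and incubated overnight at 37 °C, then exposed to library compounds for 90 min at 37 °C. Detection reagent was added for 30–60 min at room temperature, and luminescence was read.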
* = called active by the depositor; i = inactive; ? = inconclusive; · = not tested or not shown; [ ] = remark or other dose. Sampled rows, rich in hits. Any-hit rate of the full collection: about 8.9%. Unless noted, calls come from the whole dose curve; as a rule, active = well fitted curve in the direction sought with a large enough effect; inconclusive = small, poorly fitted or top-dose-only effect, or another doubt; inactive = no such curve, though single readings can be large; an effect the other way counts as inactive or inconclusive.

SMILES	MCF10A rerep	SW480 rereplic	D3 antag	KB-3-1 cytotox	KB-V1 MDR tox	D3 ag
Cc1cccn2c(=O)cc(COc3ccc(NC(=O)C(C)C)cc3)nc12	·	·	·	i	i	1
COCCn1cnc2cc(C)c(C)cc21	2%	-7%	29	i	i	1
Cc1cc(C)cc(NC(=S)NCCSc2ccc(Cl)cc2)c1	21µM*	0%	-7	i	i	-10
Cc1cccc(NS(=O)(=O)c2ccc3[nH]c(=O)ccc3c2)c1C	·	·	·	i	i	-18
O=C(Cc1cccs1)Nc1ccccc1-c1nc2ccccc2[nH]1	13µM*	12µM*	20	?	?	8
CCOc1ccc(C2=Nn3c(nnc3-c3ccc(OC)cc3)SC2)cc1	?	5.8µM*	0	2.9µM*	3.3µM*	-1
Nc1nnnn1-c1ccccc1	·	·	·	·	·	9
COc1ccc(CCNc2nc(Cl)nc(NC(C)(C)CO)n2)cc1OC	?	-26%	11	i	i	-13
CCc1ccc(Cn2c(CNS(=O)(=O)c3ccc([N+](=O)[O-])cc3)nc3cccnc32)cc1	·	·	·	·	·	7
CC(=O)Oc1ccc(C(=O)Nc2cccc(C(=O)c3ccc(C)c(C)c3)c2)cc1	?	-6%	10	16µM*	9.2µM*	4
O=C(N/N=C/c1ccc(Cl)cc1)c1n[nH]c2c1CCCC2	?	?	-26	4.6µM*	1.3µM*	-4
CC(=O)N1CCN(Cc2cc(=O)oc3cc(C)c(C)cc23)CC1	·	·	-80*	i	i	-4
C=CCN1C[C@H](C(=O)N(CCCN(C)C)C(=O)NCC)C[C@@H]2c3cccc4[nH]cc(c34)C[C@H]21	·	·	·	·	·	67*
CCc1nc2ccc(C(=O)NCCCN3CCCC3=O)cn2c1N(CC)C(=O)NCCc1ccccc1	·	·	9	i	i	0
COc1cccc(NC(=O)Cn2c(=O)n(Cc3nc(-c4ccccc4)no3)c(=O)c3ccccc32)c1	·	·	·	i	i	-2
Cc1ccc(Nc2cc(C)c(C#N)c3nc4ccccc4n23)c(C)c1	·	·	·	i	i	1
CC1(C(=O)Nc2cccnc2)Cc2c(-c3ccc4c(c3)OCO4)ccnc2O1 (stereo unspecified)	·	·	0	15µM*	?	-11
CCCn1nc(NC(=O)c2ccco2)c2cc3ccc(C)cc3nc21	?	13µM*	-16	i	i	-3
CCOC(=O)C(C)Oc1cccc2c(=O)n(CC(=O)NCCc3ccccc3)ccc12 (stereo unspecified)	0%	3%	0	i	i	-11
Cc1ccc(Cl)cc1NC(=O)N1CCc2cc(S(=O)(=O)N3CCC(C)CC3)ccc21	·	·	·	·	·	-5
O=C(CCS(=O)(=O)c1ccc(Cl)cc1)Nc1cccc(S(=O)(=O)N2CCCCCC2)c1	13%	-8%	-20	i	21µM*	5
Brc1ccc(-c2nn3c(-c4ccccn4)nnc3s2)o1	3%	-8%	27	?	18µM*	-3
Cc1ccccc1Nc1cc(C(=O)NCc2ccco2)c2ccccc2n1	-38%	?	-11	?	8.2µM*	-2
O=C(NC(c1ccc(-c2ccccc2)cc1)c1cnccn1)C1CCN(Cc2ccc3c(c2)OCO3)CC1 (stereo unspecified)	·	·	-66*	?	?	-9
CCOC(=O)c1noc2ncnc(Nc3ccc(F)cc3F)c12	·	·	·	i	?	-12
SMILES	MCF10A rerep	SW480 rereplic	D3 antag	KB-3-1 cytotox	KB-V1 MDR tox	D3 ag
CC(CN(C)Cc1ccccc1)OC(=O)c1cccs1 (stereo unspecified)	3%	2%	-76*	i	i	-5
O=C(c1ccco1)N1CCN(C(=O)c2sccc2-c2ccccc2)CC1	12%	12%	6	i	12µM*	3
CCCCc1c(C)[nH]c2c(OC)cccc2c1=S	·	·	·	i	i	·
Cc1cccc(NC(=O)c2nc[nH]c2C(=O)N[C@@H](CC(C)C)C(=O)OC(C)(C)C)c1	?	28%[9.22 µM]	-9	12µM*	?	-8
COC(=O)c1ccc(OCCCCN(C)Cc2ccccc2)cc1	18µM*	24%	-29	?	i	-28
CC1=C(C(=O)Nc2cccnc2)C(c2cccc(F)c2)n2nc(SCc3ccccc3)nc2N1 (stereo unspecified)	·	·	·	i	i	-1
CCOC(=O)C1(C)CCN1C(=O)CSc1ccccc1 (stereo unspecified)	·	·	17	i	i	9
CN(C(=O)COC(=O)CCc1c[nH]c2ccccc12)c1ccccc1	1%	-16%	-15	i	?	-6
O=C(Nc1ccccc1-c1ccccc1)C1CCCN(c2ncccn2)C1 (stereo unspecified)	-3%	0%	33	i	21µM*	1
COc1ccc(NC(=O)c2ccc(C(=O)c3cc(OC)ccc3OC)cc2)cc1	-1%	-22%	-9	i	i	-6
CCOCCCNC(=O)NC(CCC(C)C)c1c(-n2cccc2)sc2c1CCN(C)C2 (stereo unspecified)	·	·	·	·	·	-17
COc1ccc(N2Cc3cccc(C(=O)Nc4ccc(C)c(C)c4)c3C2=O)cc1	·	·	·	i	i	3
S=C(NCCN1CCOCC1)N1CCN(c2cccc(Cl)c2)CC1	27%	-4%	-5	?	4.6µM*	22
Cc1ccc(Cl)c(OCCCN(C)Cc2ccccc2)c1	12%	?	?	i	i	-22
CC(C)COc1ccc(C(=O)OCCN2CCCCC2)cc1	?	-3%	2	i	i	-12
Cn1c(=O)c(C(=O)NC2CCCCCCC2)c(O)c2ccccc21	0%	-2%	5	i	21µM*	4
O=C(Nc1ccc(F)cc1F)N1CCc2c(sc3c2CCCC3)C1c1ccc(F)cc1 (stereo unspecified)	·	·	·	i	?	-9
CC(C)c1ccc(C(O)P(=O)(OC2CCCCC2)OC2CCCCC2)cc1 (stereo unspecified)	21µM*	?	-27	?	?	-24
Cc1ccc(NS(=O)(=O)c2ccc3[nH]c4c(c3c2)CCCC4)cc1N(C)C	·	·	·	i	i	4
O=C(CN1CCN(Cc2ccccc2)CC1)N1CCCc2c1c(=O)oc1ccc(O)cc21	21µM*	26%	-29	?	15µM*	-9
COc1ccc(CNc2ncnc3sccc23)cc1OC	11%	5%	5	?	16µM*	16
